Where a name gives a salt, the structure may show the parent alone.
tested on: hN + hpA co-culture (H1 iNGN2 human neurons + human primary astrocytes); test: presynaptic density (SYNAPSIN1 puncta per MAP2 neurite area), Z-score vs DMSO controls; higher = more presynaptic puncta (synapse-promoting); details: 3 µM; 72 h
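Note: immunostained co-cultures imaged by high-content microscopy, Z-score per plate against mean and SD of 0.1% DMSO wells, compounds added on differentiation day 18, analysed day 21.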

Going from `CN(C)CCc1c[nH]c2ccc(Cn3cncn3)cc12` to `COc1cc2c(cc1-c1c(C)noc1C)ncc1[nH]c(=O)n([C@H](C)c3ccccn3)c12` [I-BET 151 hydrochloride], the “presynaptic density (Z-score)” value rises from -0.227 to 3.55.

First: CC(C)(C)c1cnc(CSc2cnc(NC(=O)C3CCNCC3)s2)o1
Second: CCn1c(-c2nonc2N)nc2c(C#CC(C)(C)O)ncc(OC[C@H]3CCCNC3)c21
The “presynaptic density (Z-score)” value of the first is lower: -3.77 for the first, -0.664 for the second.

With `C/C(=C\C(=O)Nc1ccccc1C(=O)O)c1ccc2ccccc2c1` the “presynaptic density (Z-score)” value was -1.34.

From the supplement of paper PMC10121225
